Source: PubChem BioAssay AID651725 (National Center for Advancing Translational Sciences (NCATS), 2012)
About 2,000 (0.56%) of roughly 360,000 compounds were called active. Another 2% or so got no clear call; they are omitted. This excerpt belongs to a sample that is enriched for actives. Values without a mark were called inactive. No stated cut-off is given here; in the data, active means activity change below about -65%; inconclusive means mostly about -30% to -63%; inactive means weaker than that.

target: Homeobox protein SIX1 (Homo sapiens) + Protein phosphatase EYA2 (Homo sapiens) (UniProt Q15475+O00167); assay: qHTS Assay for Inhibitors of the Six1/Eya2 Interaction; details: AlphaScreen GST-Six1/His-Eya2 binding, biochemical; hits give low values
Sequence (O00167 whole entry, looked up): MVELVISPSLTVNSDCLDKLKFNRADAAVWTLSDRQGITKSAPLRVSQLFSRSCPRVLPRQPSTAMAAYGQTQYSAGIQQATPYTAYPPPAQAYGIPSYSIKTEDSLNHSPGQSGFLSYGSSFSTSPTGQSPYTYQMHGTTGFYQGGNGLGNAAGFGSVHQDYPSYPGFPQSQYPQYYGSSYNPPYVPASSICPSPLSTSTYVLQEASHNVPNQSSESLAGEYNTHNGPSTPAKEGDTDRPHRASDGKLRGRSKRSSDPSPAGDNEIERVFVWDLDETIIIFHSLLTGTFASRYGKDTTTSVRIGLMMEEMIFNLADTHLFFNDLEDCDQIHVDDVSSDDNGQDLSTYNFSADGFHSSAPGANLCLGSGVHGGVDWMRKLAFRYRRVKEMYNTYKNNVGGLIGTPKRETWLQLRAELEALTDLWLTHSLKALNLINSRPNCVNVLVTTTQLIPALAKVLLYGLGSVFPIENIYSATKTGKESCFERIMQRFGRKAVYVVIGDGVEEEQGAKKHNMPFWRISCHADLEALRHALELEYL
Sequence (Q15475 whole entry, looked up): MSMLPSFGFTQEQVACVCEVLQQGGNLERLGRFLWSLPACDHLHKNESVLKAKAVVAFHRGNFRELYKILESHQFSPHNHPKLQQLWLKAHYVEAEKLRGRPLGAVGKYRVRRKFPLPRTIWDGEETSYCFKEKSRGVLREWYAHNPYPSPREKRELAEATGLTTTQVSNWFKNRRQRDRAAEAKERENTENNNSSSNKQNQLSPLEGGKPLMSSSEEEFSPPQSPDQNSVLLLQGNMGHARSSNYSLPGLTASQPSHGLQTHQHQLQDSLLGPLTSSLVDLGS
Summary of the method: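 Homogeneous AlphaScreen proximity assay pairing GST-Six1 with His-tagged Eya2 (added as 5X mix: 250 nM and 500 nM) in 50 mM Tris pH 8.0, 300 mM NaCl, 1 mM TCEP. Glutathione donor and nickel acceptor beads; 1 h, 37 °C, dark.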
On the % scale 0 is the no-effect control and ±100 the full control effect.

Structure (SMILES) | activity change
CC(C)c1cc(Cn2c3ccccc3c(=O)n2C(C)Cn2cc(C3CC3)nn2)on1 (centres undefined) | 4.06%
O=C(Cc1ccc(Cl)cc1)c1ccccc1 | 4.47%
CCN(CC)CCNCC(=O)Nc1ccc(Oc2ccccc2)cc1 | -5.73%
Oc1c(C(c2ccccn2)N2CCOCC2)ccc2cccnc12 (centres undefined) | -91.8% (active)
CCCCOCCCNC(=O)C[C@@H]1C[C@@]2(C(=O)OC)CCCCC=C2N(CCC2=CCCCC2)C1=O | -2.51%
CC(=O)C[C@@H]1OC[C@H](C)N1S(=O)(=O)c1ccc(C)cc1 | -0.665%
COC(=O)[C@]12CCCCC=C1N(Cc1ccco1)C(=O)[C@H](CC(=O)NCC1CCCCC1)C2 | 4.18%
COC(=O)[C@@]12C[C@@H](CC(=O)N3CCC(c4ccccc4)CC3)C(=O)N(Cc3ccccc3)C1=CCC(C)(C)C2 | -15.9%
COCCNC(=O)CCCn1c(=O)c2ccccc2n(Cc2cccc([N+](=O)[O-])c2)c1=O | 4.87%
COC(=O)[C@]12CCCCC=C1N(Cc1ccc3c(c1)OCO3)C(=O)[C@H](CC(=O)NCc1cccs1)C2 | -7.98%
O=C1c2ccccc2C(=O)c2c1cccc2N1CCN(Cc2ccccc2)CC1 | -88.9% (active)
C/C(=N/Nc1ccc(Cl)cc1)c1cnnc(-c2ccccc2)n1 | 9.69%
COc1ccc(C(C(=O)Nc2c(C)cccc2C)N2CCN(c3ccc(C)cc3)CC2)cc1 (centres undefined) | -4.54%
CC(C)C1Cc2[nH][nH]c(=O)c2C(c2ccc(Cl)cc2)O1 (centres undefined) | -11.7%
COC(=O)[C@]12CCCCC=C1N(Cc1ccc3c(c1)OCO3)C(=O)[C@H](CC(=O)N1CCOCC1)C2 | 7.68%
CCOc1cccc(/C=N/NC(=S)NCCN2CCOCC2)c1O | -92.1% (active)
O=C(Nc1ccc(C(=O)O)cc1)/C(=C/c1ccc([N+](=O)[O-])cc1)NC(=O)c1ccccc1 | -4.68%
O=C(N[C@H]1CC[C@H](CC(=O)N2CCCCC2)O[C@@H]1CO)c1cccc(F)c1 | -8.77%
OCCC#Cc1ccc(N2C(c3ccsc3)=Cc3ccc(F)cc3C2c2c[nH]c3ccccc23)cc1 (centres undefined) | -7.53%
CC(=O)/C(=N\Nc1ccc(Cl)cc1Cl)Sc1cccc2cccnc12 | -91.1% (active)
COc1ccc(C(=O)C(OP(=O)(OC)OC)c2ccccc2OC)cc1 (centres undefined) | 2.49%
CCCC[C@@H]1CN=C(N)N1CCc1cc(C(F)(F)F)cc(C(F)(F)F)c1 | 16.6%
O=C(OCN1C(=O)c2ccccc2C1=O)/C(=C\c1ccco1)NC(=O)c1ccccc1 | -1.79%
Cc1nc2ccccc2c(C(=O)O)c1-c1ccccn1 | 7.28%
O=C(C[C@H]1CC[C@@H](NC(=O)c2ccncc2)[C@@H](CO)O1)NCC1CC1 | 8.47%
CC/C(O)=N\S(=O)(=O)c1ccc(N=NN(C)C)cc1 | 0%
CN(Cc1ccccc1)C(=O)[C@@H]1CCCN1C(=O)[C@@H]1CCCN1C(=O)c1c(F)cccc1F | 7.39%

Structure (SMILES) | activity change
CN(Cc1cn(Cc2ccc(C(F)(F)F)cc2)nn1)C1CN(Cc2cn(Cc3ccc(C(F)(F)F)cc3)nn2)S(=O)(=O)C1 (centres undefined) | 3.81%
COc1ccc(C(O)C(O)(C(=O)OC(C)C)c2ccc(C)cc2)cc1 (centres undefined) | 10.6%
CC(=NNC(=S)N1CCCCCC1)c1ccccn1 | -88.5% (active)
COc1ccc(CC(=O)Nc2ccccc2NC(=O)c2ccco2)cc1OC | -2.61%
O=C(CCCO)N/N=C/c1cc(Br)ccc1O | -68.6% (active)
Cc1c(NS(=O)(=O)c2ccc(NC3CCCC3)c([N+](=O)[O-])c2)c(=O)n(-c2ccccc2)n1C | -0.483%
O=C(NCc1ccccc1)C(c1ccc(F)cc1)N1CCN(C(=O)C2CCCO2)CC1 (centres undefined) | 20.6%
CCC1OC(C2CC2)CC2=C1C(=O)OC(C)(C)O2 (centres undefined) | -0.697%
CCCCn1nnnc1C1(C)CCC(=O)N1Cc1ccc(OC)c(OC)c1 (centres undefined) | -14.1%
CCCCCc1c(Cc2ccccc2)ncn1CCc1ccccc1OC | 7.11%
CCOC(=O)c1nc(Nc2ccc(C(=O)OC)cc2)c2ccccc2n1 | -84.8% (active)
COC(=O)C[C@H]1C=C[C@H](NC(=O)c2ccc(F)cc2)[C@@H](CO)O1 | 7.11%
CC(C)c1ccc(Cc2nnc(NCCCO)[nH]c2=O)cc1 | 4.24%
Cc1cccc(N(CC(=O)N2CCCC2)S(C)(=O)=O)c1C | 7.01%
Nc1nnnn1/N=C/c1cc([N+](=O)[O-])ccc1O | -65.9% (active)
CC(=O)C[C@@H]1OC[C@H](CO)N1S(=O)(=O)c1ccc(C)cc1 | 7.41%
CC1CN(C(=O)c2cccc(NS(=O)(=O)c3ccc(Br)cc3)c2)CC(C)O1 (centres undefined) | -2.46%
CCC(CC)C(C(=O)NC1CCCC1)N1CCN(c2cc(C)nc3ccccc23)CC1 (centres undefined) | 0.151%
C/C(=N/NC(=O)c1ccn(C)n1)c1ccncc1 | 5.19%
CCCc1c(-c2ccccc2F)ncn1Cc1ccccc1OC | -11.2%
COC(=O)c1ccc(NC(=O)CSc2nc(N)c(NC(=O)c3ccc(Br)o3)c(=O)[nH]2)cc1 | -66.4% (active)
O=[N+]([O-])c1ccc(N/N=C2/CCCCC2c2ccccn2)c([N+](=O)[O-])c1 (centres undefined) | -4.9%
COc1cc(/C=N/NC(=O)c2cccnc2)ccc1OC(=O)c1cccc(Br)c1 | -6.91%
CCN1CCN(C(c2cccnc2)c2cc(Cl)c3cccnc3c2O)CC1 (centres undefined) | -90.1% (active)
CCOC(=O)[C@]12CCCC=C1N(Cc1cccc3ccccc13)C(=O)[C@H](CC(=O)NCC13CC4CC(CC(C4)C1)C3)C2 | -14%
CC(C)(C)NC(=O)C(CCc1ccccc1)n1c(=O)c(-c2ccccc2)nc2ccccc21 (centres undefined) | 7.94%
COCCNC(=O)C1C(=O)Nc2ccccc2C(=O)N1c1ccc2c(c1)OCCO2 (centres undefined) | 7.33%
